Here are results for ten compounds from PubChem BioAssay (NCATS).

Results filed as inconclusive are left out. Active and inactive are the calls of the source. Unless noted, calls come from the whole dose curve; as a rule, active = well fitted inhibition curve with a large enough effect; inconclusive = small, poorly fitted or top-dose-only effect; inactive = no such curve, though single readings can be large or run the other way.

Test [1] can be described thus: qHTS profiling of the MIPE4 collection as inhibitors of Plasmodium falciparum (DD2) proliferation (Rep 2) (AID 743346; call rule not given here). The following applies: P. falciparum Dd2 in erythrocytes, SYBR Green DNA, 72 h; at 28.5 µM unless noted. An outline of the steps: (§1)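 Erythrocytes infected with P. falciparum (0.3% parasitemia, 2.5% hematocrit) incubated with compounds 72 h at 37 C, 5% CO2. Lysis with saponin/Triton buffer containing SYBR Green I, overnight at room temperature in the dark; DNA fluorescence (485/535 nm) normalised to 0.29 uM artemisinin and DMSO.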

A short description of test [2]: qHTS profiling of the MIPE4 collection as inhibitors of Plasmodium falciparum (HB3) proliferation (AID 743347; call rule not given here;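 note: plate controls were DMSO vehicle wells for no effect and artemisinin wells for full effect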). The following applies: P. falciparum HB3 in erythrocytes, SYBR Green DNA, 72 h; at 28.5 µM unless noted. An outline of the steps: as §1
(qHTS replaces the single test concentration by a dilution series.)

Test [3] can be described thus: High-throughput drug toxicity screening in the BPDCN cell line Gen2.2 (AID 1224824; call rule not given here;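 note: cells exposed to compounds for 48 h before reading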). The following applies: Gen2.2 BPDCN cells; at 45.8 µM (top of the series) unless noted. The method, boiled down:
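Readout is ATP luminescence from Gen2.2 cells after two days of drug exposure in serum-containing medium at 37 °C. Values express percent activity, with vehicle defining full signal and 9.2 uM bortezomib defining zero.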

The nature of test [4]: High-throughput drug toxicity screening in the BPDCN cell line Cal-1 (AID 1224825; call rule not given here). Particulars: Cal-1 BPDCN cell viability, qHTS; at 45.8 µM (top of the series) unless noted. An outline of the steps: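 Exponentially growing Cal-1 cells, 500 per well in phenol red-free RPMI with 10% FBS, were exposed to compounds for 48 h at 37 °C, 5% CO2. Viability was read by CellTiter-Glo luminescence and normalised to DMSO (100%) and 9.2 uM bortezomib (0%).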

Test [5] is described as follows: qHTS assay for measurement of the activity of small molecule inhibitors on Zika virus induced Caspase-3 activity in human iPSC derived neural progenitor cells (hNPCs) (AID 1224857). Note: % of control where 0% means no effect; nearly all actives have a fitted effect of over 65% in size. An outline of the steps:
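Cells were plated at 350 per well and grown 16 to 20 hours. Compound pretreatment lasted one hour, after which ZIKV (2 FFU/cell) was added for 6 hours. Percent inhibition was normalized between uninfected and infected controls.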

A short description of test [6]: qHTS assay for measurement of the activity of small molecule inhibitors on Zika virus induced Caspase-3 activity in human astrocytoma cells (AID 1224859).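 Note: plate controls were ZIKV-infected untreated cells for no effect and uninfected cells for full effect.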 The method, boiled down:
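Percent inhibition of virus-induced caspase-3/7 signal is calculated against uninfected and ZIKV-infected control cells. Cells are SNB-19, infected at 2 FFU/cell for 6 h after 1 h compound exposure.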

Test [7] in a line: qHTS Screen of the MIPE 4.0 Collection Against Ewings Sarcoma (RDES) (AID 1259252). Note: nearly all actives have a fitted effect of over 35% in size. Note: potency is the fitted concentration of half-maximal effect. An outline of the steps:
(§2)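 Here, cells in 5% FBS RPMI were exposed for two days (48 h) to compound dilutions added four hours after plating. ATP-based CellTiter-Glo luminescence measured viability, normalized to vehicle and no-cell blanks.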

Test [8] in a line: qHTS Screen of the MIPE 4.0 Collection Against Ewings Sarcoma (TC71) (AID 1259253). Note: nearly all actives have a fitted effect of over 40% in size. Note: potency is the fitted concentration of half-maximal effect. The method, boiled down:
as §2

A short description of test [9]: qHTS Screen of the MIPE 4.0 Collection Against Ewings Sarcoma (EW8) (AID 1259255).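 For viability: 100% = DMSO-treated cells and 0% = medium-only wells without cells.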 Note: nearly all actives have a fitted effect of over 35% in size. Note: potency is the fitted concentration of half-maximal effect. An outline of the steps:
as §2

A short description of test [10]: qHTS Screen of the MIPE 4.0 Collection Against Ewings Sarcoma (TC32) (AID 1259256). Note: nearly all actives have a fitted effect of over 45% in size. Note: potency is the fitted concentration of half-maximal effect. The method, boiled down: as §2

On to `CC(C)c1cc(C(C)C)c(CC(=O)NS(=O)(=O)Oc2c(C(C)C)cccc2C(C)C)c(C(C)C)c1`, for which the parasite growth, % of control (lower = inhibition) in [1] is 80.1%. This compound registered a growth, % of control in [2] of 89.6%. Further, the cell viability, % of control (lower = more cytotoxic) in test [3] was 94.3%. Further, the viability (% of control) in [4] was determined as 60.9%. The Potency result in test [5] and in test [6] was “inactive” each time. Besides, the Potency in [7] is 7.43 µM (active); in [8], 0.743 µM (active); in test [9], 7.43 µM (active).
Take `C#C[C@]1(O)CC[C@@H]2[C@@H]3CCc4cc(O)ccc4[C@H]3CC[C@@]21C`: in test [1], the parasite growth, % of control (lower = inhibition) stood at 54.7%. Further, the growth, % of control in test [2] amounted to 89.8%. Further, the cell viability, % of control (lower = more cytotoxic) in [3] was found to be 67.3%. Besides, the viability (% of control) in test [4] amounted to 11.2%. Also, the Potency result in test [5] and in test [6] was “inactive” in each case. Besides, the Potency in test [7] is 18.7 µM (active); in test [8], 16.6 µM (active); in test [9] it was 20.9 µM (active).
Regarding `CC(C)c1cnn2c(NCc3ccccc3)cc(NCCCCCCN)nc12`, the parasite growth, % of control (lower = inhibition) in test [1] is 11.2%. In test [2], this compound registered a growth, % of control of 2.16%. Further, the cell viability, % of control (lower = more cytotoxic) in test [3] came to 4.58%. The viability (% of control) in test [4] was 3.93%. The Potency result in [5] and in [6] was “inactive” in each case. Besides, the Potency in [7] was 3.72 µM (active); in test [9], 18.7 µM (active); in test [10], 13.2 µM (active).
For `CC(=O)NC(CS)C(=O)O` (stereo unspecified), in [1], the parasite growth, % of control (lower = inhibition) was 118%. In test [2], the growth, % of control is 60.7%. The cell viability, % of control (lower = more cytotoxic) in test [3] was determined as 87%. In addition, the viability (% of control) in [4] stood at 93.6%. The Potency result in [5], in test [6], in test [7], in [9] and in [10] was “inactive” in each case.
Regarding `COc1cc(C)c(Sc2cnc(NC(=O)c3ccc(CNC(C)C(C)(C)C)cc3)s2)cc1C(=O)N1CCN(C(C)=O)CC1` (stereo unspecified), the parasite growth, % of control (lower = inhibition) in [1] is 17.2%. This compound returned a growth, % of control in [2] of 4.86%. Further, the cell viability, % of control (lower = more cytotoxic) in test [3] turned out to be 4.37%. Further, the viability (% of control) in test [4] turned out to be 3.38%. Also, the Potency entry in test [5] and in test [6] was “inactive” each time. Also, the Potency in test [7] was 16.6 µM (active); in test [8] it was 14.8 µM (active); in [9], 1.48 µM (active).
As to `NC(=O)c1cccc(-c2cccc(OC(=O)NC3CCCCC3)c2)c1`, in test [2], the growth, % of control stood at 94.2%. Also, the cell viability, % of control (lower = more cytotoxic) in test [3] was 128%. Also, the viability (% of control) in test [4] was found to be 91.7%. Further, the Potency result in test [5], in test [6], in test [7], in [8], in test [9] and in test [10] was “inactive” each time.
For the compound `COc1cc(N2CCC(C(N)=O)CC2)ccc1Nc1nc(N)c(Cl)c(Nc2ccccc2S(=O)(=O)C(C)C)n1`, the parasite growth, % of control (lower = inhibition) in [1] is 35.9%. The compound also had a growth, % of control in test [2] of 53.9%. Further, the cell viability, % of control (lower = more cytotoxic) in [3] was determined as 147%. For the same compound, the viability (% of control) in test [4] worked out at 10.6%. The Potency result in test [5] and in test [6] was “inactive” throughout. Further, the Potency in [7] was 1.05 µM (active); in [9], 20.9 µM (active); in test [10], 6.62 µM (active).
Consider `CCc1cnn2c(NCc3ccc[n+]([O-])c3)cc(N3CCCC[C@@H]3CCO)nc12`, for which, in [1], the parasite growth, % of control (lower = inhibition) came out at 12.6%. This compound also returned a growth, % of control in test [2] of 8.08%. In test [3], the cell viability, % of control (lower = more cytotoxic) amounted to 4.38%. Besides, the viability (% of control) in test [4] was 3.16%. Also, the Potency entry in test [5] and in [6] was “inactive” throughout. Also, the Potency is 0.0418 µM (active) in test [7], 0.0264 µM (active) in [8] and 0.0235 µM (active) in [9].
As for `COC1=C(OC)C(=O)C(CC=C(C)CCC=C(C)CCC=C(C)CCC=C(C)CCC=C(C)CCC=C(C)CCC=C(C)CCC=C(C)CCC=C(C)CCC=C(C)C)=C(C)C1=O`, the parasite growth, % of control (lower = inhibition) in test [1] came to 131%. For the same compound, the growth, % of control in test [2] stood at 97.8%. In test [3], the cell viability, % of control (lower = more cytotoxic) was 125%. Moreover, in test [4], the viability (% of control) was 111%. Also, the Potency result in test [5], in test [6], in [7], in test [8], in test [9] and in test [10] was “inactive” throughout.
Regarding `CN[C@@H]1C[C@H]2O[C@@](C)([C@H]1OC)n1c3ccccc3c3c4c(c5c6ccccc6n2c5c31)C(=O)N[C@H]4O`, the parasite growth, % of control (lower = inhibition) in [1] is 14.9%. The growth, % of control in test [2] was determined as 3.74%. Moreover, in test [3], the cell viability, % of control (lower = more cytotoxic) amounted to 13%. Also, in test [4], the viability (% of control) was 4.51%. Moreover, the Potency entry in test [5] and in test [6] was “inactive” in each case. Further, the Potency is 0.935 µM (active) in [7], 0.209 µM (active) in test [8] and 0.418 µM (active) in test [9].
